# Compound activity deposited in PubChem BioAssay by National Center for Advancing Translational Sciences (NCATS).
# CtBP-E1A inh – CtBP/E1A binding inhibition; AlphaScreen GST-E1A/His-CtBP binding, 1536-well; stronger effect = lower value; activity change, % (test concentration not listed); actives 0.49% (n = 340,000); in the data active means activity change below about -65%; inconclusive means mostly about -30% to -63%; further: on the % scale 0 is the no-effect control and ±100 the full control effect
#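 Protein mix (5X: 125 nM each GST-E1A, His-CtBP) was incubated with pinned compound 2 h at 37 deg C in dark, in 50 mM Tris pH 8.0 buffer with 300 mM NaCl. Glutathione donor and nickel acceptor beads followed; AlphaScreen signal read after 1 h.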
# BAZ2B inh – BAZ2B (human) inhibition. AlphaScreen BAZ2B-H3K14Ac peptide displacement. Potency, µM (top dose mostly 114 µM), inactives show at the highest dose activity change, negative = inhibition, actives largely listed as inhibitors. actives 4.4% (n = 360,000); further: potency means the concentration at half of the fitted maximal effect; on the % scale 0 is the no-effect control and ±100 the full control effect; nearly all actives have a fitted effect of over 60% in size
#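 AlphaScreen displacement: compounds (up to 110uM) incubated 30 min at room temperature with a preformed 50 nM BAZ2B/50 nM biotinylated H3K14Ac peptide complex in PBS pH 7.4 with Tween-20. Donor and acceptor beads at 10 ug/mL final added, 20 min light-protected before reading.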
# JMJD2A Tudor – JMJD2A Tudor domain (human) inhibition; Potency, µM (top dose mostly 114 µM), for inactives: at the highest dose activity change, negative = inhibition, usual class: inhibitors; AID 504339; actives 4.4% (n = 390,000); AlphaScreen JMJD2A-Tudor / H3K4me3 peptide binding; further: potency means the concentration at half of the fitted maximal effect; on the % scale 0 is the no-effect control and ±100 the full control effect; nearly all actives have a fitted effect of over 50% in size
# Target sequence (O75164 whole entry, looked up, the tested form may be a part): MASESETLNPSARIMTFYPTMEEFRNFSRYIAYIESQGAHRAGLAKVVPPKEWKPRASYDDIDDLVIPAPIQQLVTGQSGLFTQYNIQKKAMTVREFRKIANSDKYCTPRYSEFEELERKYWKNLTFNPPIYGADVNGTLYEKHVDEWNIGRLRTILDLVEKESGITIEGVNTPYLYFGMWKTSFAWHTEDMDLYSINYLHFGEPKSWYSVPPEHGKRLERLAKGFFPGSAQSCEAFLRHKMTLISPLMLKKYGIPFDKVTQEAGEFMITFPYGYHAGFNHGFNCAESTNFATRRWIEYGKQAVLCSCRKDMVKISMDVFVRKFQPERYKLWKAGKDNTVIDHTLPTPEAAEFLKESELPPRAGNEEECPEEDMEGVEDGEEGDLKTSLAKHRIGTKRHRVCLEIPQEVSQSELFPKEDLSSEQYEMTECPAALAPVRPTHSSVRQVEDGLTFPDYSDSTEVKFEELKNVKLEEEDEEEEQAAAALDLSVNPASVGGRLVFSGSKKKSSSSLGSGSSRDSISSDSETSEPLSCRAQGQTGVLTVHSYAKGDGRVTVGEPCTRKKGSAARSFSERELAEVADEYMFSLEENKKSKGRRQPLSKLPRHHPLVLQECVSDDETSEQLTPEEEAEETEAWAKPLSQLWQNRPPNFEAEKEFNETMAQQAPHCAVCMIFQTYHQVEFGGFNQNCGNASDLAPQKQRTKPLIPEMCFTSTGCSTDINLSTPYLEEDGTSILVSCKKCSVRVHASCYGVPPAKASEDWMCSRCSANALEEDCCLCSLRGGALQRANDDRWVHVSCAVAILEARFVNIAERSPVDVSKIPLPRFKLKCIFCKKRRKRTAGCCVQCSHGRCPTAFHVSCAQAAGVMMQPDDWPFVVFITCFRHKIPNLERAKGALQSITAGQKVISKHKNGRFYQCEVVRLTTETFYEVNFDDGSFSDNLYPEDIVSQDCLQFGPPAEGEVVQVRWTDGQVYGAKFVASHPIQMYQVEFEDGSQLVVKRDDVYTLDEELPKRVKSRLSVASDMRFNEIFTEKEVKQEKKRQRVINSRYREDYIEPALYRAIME
# G9a block – blocks human histone lysine methyltransferase G9a | Q96KQ7 | AID 504332 | Potency, µM (doses to about 102 µM), for inactives: top-dose activity, negative = inhibition, usual class: inhibitors | actives 8.8% (n = 350,000) | G9a H3K9 monomethylation, AlphaScreen, 2 h; further: potency means the concentration at half of the fitted maximal effect; on the % scale 0 is the no-effect control and ±100 the full control effect; nearly all actives have a fitted effect of over 75% in size
#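 G9a (20 nM) was preincubated 15 min with compound, then reacted 2 h at room temperature with 500 nM biotin-H3K9 peptide and 20 µM SAM. Monomethyl-H3K9 detected by AlphaScreen using anti-H3K9me1 antibody.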
# Six1-Eya2 blk – blocks human Six1 binding to Eya2. AlphaScreen GST-Six1/His-Eya2 binding, biochemical; stronger effect = lower value. activity change, % (concentration not given with the values). actives 0.56% (n = 360,000). AID 651725; in the data active means activity change below about -65%; inconclusive means mostly about -30% to -63%; further: on the % scale 0 is the no-effect control and ±100 the full control effect
#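 GST-Six1 + His-Eya2 (5X stock: 250/500 nM); Tris pH 8.0, 300 mM NaCl, 0.05% BSA, 0.02% Tween 20; GSH donor/Ni acceptor beads; 1 h 37 °C dark; AlphaScreen readout.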
# HP1b chromo inh – HP1-beta chromodomain-methylated histone interaction inhibition; P83916; AlphaScreen HP1-beta / biotin-H3K9me3 peptide binding; Potency, µM (doses to about 114 µM), inactives show at the highest dose activity change, negative = inhibition, usual class: inhibitors; actives 0.56% (n = 390,000); AID 540317; further: potency means the concentration at half of the fitted maximal effect; nearly all actives have a fitted effect of over 70% in size
#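 HP1-beta protein (50 nM final) preincubated 30 min at room temperature with biotinylated H3(1-18)K9me3 peptide (50 nM) in PBS pH 7.4, 0.01% Tween-20, then compound added for 30 min. AlphaScreen streptavidin donor/nickel chelate acceptor beads (10 ug/mL final), 30 min dark, luminescence read.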
# An asterisk follows results filed as active; ? = inconclusive; . = not tested or not shown; ! = not confirmed by another sample; [ ] = another dose, or the depositor's remark. Most compounds without a hit are left out; they make up all but 10% or so of the library. Unless noted, the call rests on the fitted dose curve; in most records, active means well fitted inhibition curve with a large enough effect; inconclusive means small, poorly fitted or top-dose-only effect; inactive means no such curve, though single readings can be large or run the other way.
SMILES,CtBP-E1A inh,BAZ2B inh,JMJD2A Tudor,G9a block,Six1-Eya2 blk,HP1b chromo inh
CCc1ccc(N2C(=O)NC(=O)/C(=C/c3cccn3CCOc3ccc(C)cc3)C2=O)cc1,2.4,?,-4.2%,21.9%[59 µM],-5.4,35.8%
CN(C)c1ccc(C=C2C(=O)NC(=O)NC2=O)cc1,-0.7,.,-1.4%,.,1.5,1.0%[57 µM]
C[C@@H]1O[C@H](C[N+](C)(C)C)C[C@H]1O,.,.,.,15.8µM*!,.,.
O=C1NC(=O)C(=Cc2c(Cl)cccc2Cl)C(=O)N1,6.5,.,-6.2%,.,0.5,47.2%
CCCC12CN3CCN(C1)CC(CCC)(C3)C2=O,6.6,0.3%,-8.8%,11.3%,4.5,7.9%
N#Cc1ccc(CN2CCC3(CC2)CCN(C(=O)Oc2ccccc2)CC3)cc1,.,.,.,2.3%[12.7 µM],.,.
Cc1ccc(-c2nc(S(=O)(=O)c3ccccc3)c(SCC(=O)NC3CCCCC3)o2)cc1,.,0.2%,-8.9%,?,.,26.1%
COc1ccccc1OC(C)C(=O)N1CCC(Cc2ccccc2)CC1 (centres undefined),0.3,-26.3%,-16.2%,50.1µM*,1.4,-17.8%
CC(C)(c1ccc(OCC2CO2)cc1)c1ccc(OCC2CO2)cc1 (centres undefined),.,.,.,139.1%[59 µM],.,.
Cc1cc(C=C2C(=O)NC(=S)NC2=O)c(C)n1C1CCCC1,5.5,79.4µM*,-23.1%,44.7µM*,3.6,25.2%
CCOc1ccc(N2C(=O)NC(=O)/C(=C\c3ccc(N4CCCCC4)o3)C2=O)cc1,6.1,-6.9%,-14.3%,44.7µM*,0.3,-4.2%
C=C(C)C(=O)Nc1cccc(C2=NOC3(C2)C[C@H](C(N)=O)N(C(=O)/C=C/C)C3)c1 (some centres undefined),0.1,7.08µM*,8.91µM*,?,-4.4,8.91µM*
COC(=O)[C@]1(C)N[C@H](CN(C)S(=O)(=O)c2ccc(-c3ccccc3)cc2)[C@@H]2C(=O)N(Cc3ccccc3)C(=O)[C@@H]21,1.5,.,-18.0%,.,0.4,49.7%
Nc1ccc(N=Nc2ccccc2)cc1,-27.3,22.4µM*,44.7µM*,44.7µM*,?,?
O=C1C(=O)c2ccccc2-c2ccccc21,?,?,-26.2%,?,-1.6,19.8%
O[C@H]1[C@H]2[C@H](O)CCCN2C[C@H]1O,.,.,.,1.3%[12.7 µM],.,.
COc1ccc(N2C(=O)/C(=C/c3ccc(N(C)C)o3)C(=O)NC2=S)cc1,34.1,?,-6.4%,44.7µM*,22.3,30.2%
Cc1ccc(C)c(N2CCN(c3ncnc4onc(C)c34)CC2)c1,.,16.8%[57.1 µM],-5.5%,-9.4%[59 µM],.,53.4%
CC(Oc1ccc(Br)cc1)C(=O)N(Cc1nc(-c2ccccc2)no1)C(C)C (centres undefined),.,13.6%,16.0%,-5.4%[59 µM],.,47.3%
COc1ccc(CN2C(=O)NC(=O)/C(=C\c3cccc(OC)c3OC)C2=O)cc1,-2.4,?,56.2µM*,?,7.9,11.1%
COc1cc([N+](=O)[O-])c2ncccc2c1[N+](=O)[O-],?,.,.,.,-83.4*,.
COC(=O)c1ccc2ccn(CC(=O)NC(C)C)c2c1,2.8,-6.9%,-20.5%,?,1.3,0.7%
CCOC(=O)c1ccc(N2C(=O)c3n[nH]c(-c4cccs4)c3C2c2ccc(C(C)(C)C)cc2)cc1 (centres undefined),.,.,?,?,.,-3.5%
CCOC(=O)Cn1c(C)[n+](C)c2cc(Cl)c(Cl)cc21,.,-1.1%,28.2µM*,44.7µM*,1.3,1.8%
COc1ccccc1CC(=O)Nc1ccc2c(c1)OC1(CCCC1)O2,-20.7,.,?,.,-20.0,?
SMILES,CtBP-E1A inh,BAZ2B inh,JMJD2A Tudor,G9a block,Six1-Eya2 blk,HP1b chromo inh
CC(C)c1ccc(N2C(=O)NC(=O)/C(=C\c3cnc(-c4ccccc4)nc3)C2=O)cc1,-7.6,-29.5%,-12.3%[11.4 µM],?,2.3,?
CCc1nnc(NS(=O)(=O)c2ccc(N=Cc3c(O)n(-c4ccc(Cl)cc4)c(=O)[nH]c3=O)cc2)s1,1.1,-13.9%,35.5µM*,?,2.4,-2.8%
C#C[C@@]1(O)CC[C@@H]2[C@@H]3CCC4=CC(=O)CC[C@@]4(C)[C@H]3CC[C@]21C,.,.,.,14.9%[21.5 µM],.,.
Nc1ccc(Br)cc1C(=O)c1ccccc1,7.8,.,-11.4%,-39.6%,-9.2,30.5%
COc1cc(C(=O)OC2C[C@H]3CC[C@@H](C2)N3C)ccc1O (some centres undefined),5.1,5.4%,-5.3%,7.0%,1.1,41.4%
C=CCn1c(O)c(/C=N/N2CCCCC2c2cccnc2)c(=O)[nH]c1=S (centres undefined),1.6,7.9%,-3.8%,20.2%[59 µM],2.6,25.7%
CN(CCc1ccc(Cl)c(Cl)c1)[C@@H]1CCCC[C@@H]1N1CCCC1,.,.,.,-30.6%[59 µM],.,.
COc1ccc(NC(=O)c2ccco2)cc1NC(=O)COc1cc(C)cc(C)c1,.,-24.5%,-15.8%,-32.4%[59 µM],.,41.4%
CCOC(=O)c1cccc([P+](=O)O)c1,7.8,0.2%,28.2µM*,-26.3%[59 µM],5.3,18.3%
NC(=O)OCCCc1ccccc1,7.4,.,-17.2%,11.1%[59 µM],-0.7,14.3%
CCOC(=O)c1c(N)n(Cc2ccco2)c2nc3ccccc3nc12,-11.1,.,-1.8%,14.8%[59 µM],-10.3,33.8%
O=[N+]([O-])c1cc(S(=O)(=O)c2ccc(O)c([N+](=O)[O-])c2)ccc1O,-15.7,50.1µM*,56.2µM*,?,?,?
Cc1ccc(/C=C2\C(=O)NC(=S)N(c3cccc(F)c3)C2=O)o1,.,50.1µM*,44.7µM*,1.78µM*,-1.5,?
O=C(c1ccc2nc(-c3ccco3)c(-c3ccco3)nc2c1)N1CCC2(CC1)OCCO2,-0.1,56.2µM*,89.1µM*,?,-1.0,-9.5%
CC(C)C(OC(=O)c1ccco1)C(=O)NCc1ccco1 (centres undefined),-1.0,-4.8%,79.4µM*,0.4%[59 µM],2.2,?
Cc1ccc(-c2cn3c(=S)[nH]nc3s2)cc1,3.6,79.4µM*,0.708µM*,1µM*,-4.6,70.8µM*
O=C(O)Cn1cc(/C=C2\C(=O)NC(=O)N(c3ccc(F)cc3)C2=O)c2ccccc21,.,-22.9%,.,50.1µM*,.,.
CN(C(=O)Cc1ccccc1)[C@H](CN1CCCC1)c1ccccc1,.,.,.,-7.6%[59 µM],.,.
CC(C)OC(=O)c1c(N)n(Cc2ccco2)c2nc3ccccc3nc12,?,-12.4%,11.9%,3.55µM*,?,67.0%
CSC(=S)NCc1c[nH]c2ccccc12,.,.,.,1.4%[59 µM],.,.
Cn1c(O)c(C=NC(CC(N)=O)C(=O)O)c(=O)n(C)c1=O (centres undefined),.,-1.9%,.,?,.,.
